Measured values reported in PubChem BioAssay.
Active and inactive are the calls of the source. Unless noted, no rule for the calls is given here.

Columns and labels:
[1] = tested on: Wnt5a (protein binding on small-molecule microarray); assay: small molecules binding Wnt5a protein – biophysical, small-molecule microarray, 635/667 nm fluorescence, primary screen (AID 1142); details: 635 nm fluorescence, higher = more signal;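 also: fluorescence read at 667 nm with signal to noise per printed feature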
[2] = ATP-based viability of Huh7 replicon cells – cell-based, CellTiter-Glo luminescence, basal, 48 h, cytotoxicity control for HCV replication inhibitor project, primary screen (AID 1143); details: higher = more signal, called active from +8 up or from −8 down;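 also: Huh7 hepatoma cells carrying a hepatitis C replication reporter with no stimulus; test concentration not given here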
[3] = Pseudomonas biofilm growth suppression – PAO1 strain, BacTiter-Glo luminescence, LB-PBS, primary screen (AID 1144); details: P. aeruginosa PAO1 biofilm, 12 h, higher = more signal
[4] = basal CRE-LacZ reporter activity in PC12 – cell-based, unstimulated, primary screen (AID 1145); details: no forskolin, luminescence, 4.5 h, higher = more signal, called active from +8 up or from −8 down
[5] = forskolin-driven CRE-LacZ activity in PC12 – cell-based, CRE-LacZ reporter, forskolin-stimulated, primary screen (AID 1146); details: luminescence, 4.5 h, higher = more signal, called active from +8 up or from −8 down;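 also: PC12 cells with 6xCRE LacZ reporter stimulated by forskolin 10 µM; beta-galactosidase reporter signal reflecting CREB driven transcription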
[6] = target: Streptavidin (Streptomyces avidinii) (UniProt P22629); assay: compounds binding control protein streptavidin – biophysical, small-molecule microarray, 635/667 nm fluorescence, artefact control for SMM compound annotation, primary screen (AID 1147); details: higher = more signal;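 also: signal reflects streptavidin binding to arrayed compounds as a control protein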
Chain of Streptavidin (Streptomyces avidinii) (P22629 whole entry, looked up): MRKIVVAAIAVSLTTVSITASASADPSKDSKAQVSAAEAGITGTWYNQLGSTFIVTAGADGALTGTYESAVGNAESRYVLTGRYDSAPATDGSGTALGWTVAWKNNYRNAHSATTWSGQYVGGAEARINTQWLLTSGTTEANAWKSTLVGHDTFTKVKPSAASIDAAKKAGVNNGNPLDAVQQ

[7] = probe aInhba binding on compound microarray – biochemical, small-molecule microarray, 635/667 nm fluorescence, primary screen (AID 1148); details: higher = more signal;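 also: score merges 667nm spot fluorescence with signal-to-noise for antibody binding to printed compounds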
Torsin-1A (Homo sapiens) [8] = target: Torsin-1A (Homo sapiens) (UniProt O14656); assay: TOR1A wild-type binding on microarray – cell lysate, small-molecule microarray, lysate, 635/667 nm, primary screen (AID 1149); details: COS7 hTOR1A-WT lysate, 635 nm fluorescence, higher = more signal
Chain of Torsin-1A (Homo sapiens) (O14656 whole entry, looked up): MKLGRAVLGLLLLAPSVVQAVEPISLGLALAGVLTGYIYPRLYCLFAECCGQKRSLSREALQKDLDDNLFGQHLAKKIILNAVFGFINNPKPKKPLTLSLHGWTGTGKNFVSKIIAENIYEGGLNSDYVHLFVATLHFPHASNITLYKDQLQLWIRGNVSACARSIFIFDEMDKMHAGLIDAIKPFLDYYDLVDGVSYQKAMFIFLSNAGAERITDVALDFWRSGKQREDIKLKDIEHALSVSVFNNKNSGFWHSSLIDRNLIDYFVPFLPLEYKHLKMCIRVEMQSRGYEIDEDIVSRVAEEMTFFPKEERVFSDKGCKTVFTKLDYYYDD

Torsin-1A (Homo sapiens) [9] = target: Torsin-1A (Homo sapiens) (UniProt O14656); assay: torsin A mutant lysate binding on microarrays – cell lysate, small-molecule microarray, COS7 lysate, 635/667 nm fluorescence, primary screen (AID 1150); details: COS7 hTOR1A mutant lysate, 635 nm fluorescence, higher = more signal;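 also: score pools 667 nm emission and signal to noise measuring lysate protein binding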
[10] = tested on: Sonic hedgehog protein (Shh); assay: Sonic hedgehog microarray binding compounds – biochemical, small-molecule microarray, 635/667 nm fluorescence, primary screen (AID 1151); details: 635 nm fluorescence, higher = more signal;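 also: Shh protein binding to compounds spotted on small-molecule microarray slides; score combines spot fluorescence intensity with signal-to-noise across triplicate slides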
[11] = optical density shifts of acrAB sulA E. coli – strain DRC41, OD650, 48 h, E. coli filamentation inducer project, primary screen (AID 1152); details: higher = more signal, called active from +8 up or from −8 down;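 also: E. coli MC1000 strain DRC41 lacking acrAB efflux pump and sulA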
[12] = probe aLefty1 binding on compound microarray – biochemical, small-molecule microarray, 635/667 nm fluorescence, primary screen (AID 1153); details: higher = more signal;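 also: score merges spot fluorescence with signal-to-noise ratio from the scanned slide images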
[13] = plasmodial surface anion channel blockers, osmotic lysis – cell-based, P. falciparum Indochina, OD700, 1 h, primary screen (AID 1154); details: P. falciparum Indochina infected RBC osmotic lysis, higher = more signal, called active from +8 up or from −8 down
[14] = plasmodial surface anion channel blockers, osmotic lysis – cell-based, P. falciparum Indochina, OD700, 2 h, primary screen (AID 1155);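 also: lysis reports solute entry through the parasite surface anion channel PSAC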; details: P. falciparum Indochina infected erythrocytes, higher = more signal, called active from +8 up or from −8 down
[15] = changes in parasitized red cell lysis, either direction – P. falciparum Indochina, OD700, 3 h, PSAC antagonist project, primary screen (AID 1156); details: P. falciparum-infected erythrocytes, osmotic lysis, higher = more signal, called active from +8 up or from −8 down
[16] = plasmodial surface anion channel blockers, osmotic lysis – cell-based, P. falciparum Indochina, OD700, 18 h, primary screen (AID 1157); details: P. falciparum Indochina infected erythrocytes, osmotic lysis OD700, 18 h; higher = more signal, called active from +8 up or from −8 down
[17] = S6 kinase pathway phospho-S6 level changes – cell-based, A549, cytoblot, luminescence, serum-stimulated, primary screen (AID 1158); details: 5 h, higher = more signal;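 also: serum-stimulated A549 lung adenocarcinoma cells; signal is phosphorylated S6 detected by cytoblot immunostaining with HRP secondary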
[18] = target: NADPH oxidase 2 (Homo sapiens) (UniProt P04839); assay: compounds shifting NOX2 Amplex Red fluorescence – cell-based, HEK293-NOX2, PMA-stimulated, NOX inhibitor project, primary screen (AID 1159); details: 45 min, higher = more signal, called active from +8 up or from −8 down; also: test concentration not given here
Chain of NADPH oxidase 2 (Homo sapiens) (P04839 whole entry, looked up): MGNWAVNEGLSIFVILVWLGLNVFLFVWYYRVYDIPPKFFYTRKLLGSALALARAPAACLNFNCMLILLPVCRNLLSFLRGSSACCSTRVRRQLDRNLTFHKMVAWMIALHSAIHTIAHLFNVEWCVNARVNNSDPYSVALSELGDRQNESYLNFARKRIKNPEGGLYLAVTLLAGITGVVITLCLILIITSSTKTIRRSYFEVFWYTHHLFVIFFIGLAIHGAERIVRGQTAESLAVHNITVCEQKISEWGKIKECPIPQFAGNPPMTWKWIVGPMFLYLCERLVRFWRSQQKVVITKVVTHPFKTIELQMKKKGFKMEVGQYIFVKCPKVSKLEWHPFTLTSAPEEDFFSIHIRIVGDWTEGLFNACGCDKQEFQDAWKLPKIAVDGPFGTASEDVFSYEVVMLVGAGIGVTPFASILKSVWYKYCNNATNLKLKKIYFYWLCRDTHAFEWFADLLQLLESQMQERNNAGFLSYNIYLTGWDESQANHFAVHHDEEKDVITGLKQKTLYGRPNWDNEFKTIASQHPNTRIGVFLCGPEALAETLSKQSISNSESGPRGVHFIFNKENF

[19] = target: NADPH oxidase 4 (Homo sapiens) (UniProt Q9NPH5); assay: compounds shifting NOX4 Amplex Red fluorescence – cell-based, HEK293-NOX4, tetracycline-induced, NOX inhibitor project, primary screen (AID 1160); details: HEK293-NOX4, Amplex Red H2O2 fluorescence, 45 min; higher = more signal, called active from +8 up or from −8 down
Chain of NADPH oxidase 4 (Homo sapiens) (Q9NPH5 whole entry, looked up): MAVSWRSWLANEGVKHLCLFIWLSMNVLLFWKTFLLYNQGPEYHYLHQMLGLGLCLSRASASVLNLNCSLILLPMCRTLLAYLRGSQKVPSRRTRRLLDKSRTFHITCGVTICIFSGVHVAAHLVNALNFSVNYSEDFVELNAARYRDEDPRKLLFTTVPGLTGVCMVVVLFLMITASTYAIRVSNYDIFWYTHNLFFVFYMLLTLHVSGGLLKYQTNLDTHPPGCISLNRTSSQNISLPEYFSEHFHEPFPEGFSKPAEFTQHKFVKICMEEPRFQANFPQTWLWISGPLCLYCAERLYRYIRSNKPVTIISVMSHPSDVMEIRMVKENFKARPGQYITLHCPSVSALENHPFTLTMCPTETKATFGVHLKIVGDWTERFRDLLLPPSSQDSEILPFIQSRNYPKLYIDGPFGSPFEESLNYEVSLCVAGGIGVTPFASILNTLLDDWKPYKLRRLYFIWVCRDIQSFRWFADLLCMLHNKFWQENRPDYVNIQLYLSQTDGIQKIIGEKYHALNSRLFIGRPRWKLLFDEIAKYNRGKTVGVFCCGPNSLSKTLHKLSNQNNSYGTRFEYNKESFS

[20] = target: NADPH oxidase 5 (Homo sapiens) (UniProt Q96PH1); assay: compounds shifting NOX5 Amplex Red fluorescence – cell-based, HEK293-NOX5, NOX inhibitor project, primary screen (AID 1161); details: HEK293-NOX5, ionomycin, 45 min, higher = more signal
Chain of NADPH oxidase 5 (Homo sapiens) (Q96PH1 whole entry, looked up): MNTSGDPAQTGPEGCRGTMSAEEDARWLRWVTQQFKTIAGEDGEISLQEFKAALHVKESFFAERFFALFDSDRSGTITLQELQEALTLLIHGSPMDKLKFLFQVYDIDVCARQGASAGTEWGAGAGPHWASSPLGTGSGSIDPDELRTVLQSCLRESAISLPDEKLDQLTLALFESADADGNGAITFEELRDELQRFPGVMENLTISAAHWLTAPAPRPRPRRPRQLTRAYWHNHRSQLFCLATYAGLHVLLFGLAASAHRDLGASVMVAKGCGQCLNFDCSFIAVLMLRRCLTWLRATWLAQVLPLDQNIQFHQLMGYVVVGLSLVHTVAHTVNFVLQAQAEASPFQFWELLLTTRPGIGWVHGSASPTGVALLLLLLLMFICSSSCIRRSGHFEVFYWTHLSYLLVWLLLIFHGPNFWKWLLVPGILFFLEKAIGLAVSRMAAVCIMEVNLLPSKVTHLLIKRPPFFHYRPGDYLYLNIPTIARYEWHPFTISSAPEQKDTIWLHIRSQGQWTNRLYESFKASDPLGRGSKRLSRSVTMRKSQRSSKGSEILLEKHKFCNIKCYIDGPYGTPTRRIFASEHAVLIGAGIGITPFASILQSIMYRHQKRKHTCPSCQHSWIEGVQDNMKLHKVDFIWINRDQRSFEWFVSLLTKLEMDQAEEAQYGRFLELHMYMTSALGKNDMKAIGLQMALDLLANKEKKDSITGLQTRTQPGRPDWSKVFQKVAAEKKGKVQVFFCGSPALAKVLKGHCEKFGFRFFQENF

Row | Compound | composite z-score [1] | z-score [2] | z-score [3] | z-score [4] | z-score [5] | composite z-score [6] | composite z-score [7] | composite z-score (Torsin-1A (Homo sapiens) [8]) | composite z-score (Torsin-1A (Homo sapiens) [9]) | composite z-score [10] | z-score [11] | composite z-score [12] | z-score [13] | z-score [14] | z-score [15] | z-score [16] | z-score [17] | z-score [18] | z-score [19] | z-score [20]
1 | COC(=O)[C@H](Cc1ccc(O)cc1)N[C@@H](/C=C/C1CC1)[C@H](O)Cc1ccccc1 | -0.377 | -0.794 (inactive) | 0.814 (inactive) | 7.92 (inactive) | 1.6 (inactive) | -0.295 | -0.153 | -0.474 | 0.0615 | -0.142 | -0.571 (inactive) | -0.275 | 0.963 (inactive) | 0.496 (inactive) | 0.098 (inactive) | -0.0396 (inactive) | -0.557 | 0.0285 (inactive) | 0.516 (inactive) | -0.929
2 | C[N+](C)(C)CCCCNC(=O)[C@H]1C[C@H]2C(=O)N[C@@H](Cc3ccccc3)C(=O)N2[C@H]1c1cccc(OCCO)c1 | 0.278 | -0.15 (inactive) | -0.495 (inactive) | -0.13 (inactive) | -0.384 (inactive) | 0.313 | 0.152 | 0.971 | 0.342 | 2.23 | 0.0946 (inactive) | 0.186 | 5.34 (inactive) | 0.772 (inactive) | -0.835 (inactive) | 0.818 (inactive) | 0.17 | -0.423 (inactive) | -0.824 (inactive) | -0.418
3 | Cc1ccc(N2C(=O)c3ccccc3[C@](C)(C(=O)NCCCN(C)C)[C@@H]2c2ccc(CO)cc2)nc1 | -0.169 | 0.368 (inactive) | 0.414 (inactive) | 0.0279 (inactive) | 0.64 (inactive) | -0.0986 | -0.0983 | -1.38 | -1.27 | -1.01 | -0.666 (inactive) | -0.0058 | 1.23 (inactive) | 0.0681 (inactive) | 0.386 (inactive) | -0.135 (inactive) | -0.0873 | 0.627 (inactive) | 0.631 (inactive) | 0.199
4 | O=C(N1CCOCC1)[C@@]1(Cc2ccccc2)COC(c2ccc(OCCCO)cc2)=N1 | 0.242 | -5.19 (inactive) | -0.446 (inactive) | 0.484 (inactive) | -2.35 (inactive) | 0.647 | 0.0422 | 0.315 | 1.02 | -1.05 | 2.51 (inactive) | -0.132 | 12 (active) | 0.653 (inactive) | 0.929 (inactive) | -0.269 (inactive) | 1.66 | -2.33 (inactive) | 0.642 (inactive) | -1.51
5 | C=CCC(OC(C)=O)[C@@H]1[C@@H](N(Cc2cc3ccccc3o2)C(=O)Cc2ccc(OC)cc2)c2cc(OCCCO)ccc2N1C(=O)c1ccc2ccccc2n1 (stereo not given in full) | -0.124 | -1.03 (inactive) | 0.267 (inactive) | 4.52 (inactive) | -0.24 (inactive) | 0.229 | -0.0103 | 0.135 | -0.136 | 0.0685 | 0.697 (inactive) | 0.231 | 2.75 (inactive) | 0.567 (inactive) | 0.867 (inactive) | 0.186 (inactive) | 0.856 | 0.226 (inactive) | -1.14 (inactive) | 1.52
6 | COC(=O)[C@]1(CCC(=O)OC(C)(C)C)N=C(c2ccc(OCCCO)cc2)O[C@@H]1c1ccccc1N=[N+]=[N-] | 0.827 | -2.64 (inactive) | -0.192 (inactive) | 0.834 (inactive) | 0.154 (inactive) | -0.0444 | -0.0658 | 0.154 | 0.0612 | 0.886 | -0.725 (inactive) | 0.0591 | 30.9 (active) | 25.9 (active) | 1.64 (inactive) | 5.32 (inactive) | -0.328 | -1.41 (inactive) | -0.601 (inactive) | -2.4
7 | CN1C(=O)C2C(C1=O)C1C=C(c3ccc(CO)cc3)C2C(C2CC2)N1C (stereo not given) | -0.283 | -0.131 (inactive) | 0.178 (inactive) | -0.219 (inactive) | 0.173 (inactive) | -0.095 | -0.128 | 0.508 | 0.286 | -0.605 | 0.235 (inactive) | -0.177 | 0.773 (inactive) | 0.892 (inactive) | 0.472 (inactive) | 0.184 (inactive) | 0.691 | -1.19 (inactive) | -0.394 (inactive) | 0.163
8 | COCCCNC(=O)[C@@]1(CCS(=O)(=O)c2ccccc2)COC(c2ccc(OCCCO)cc2)=N1 | 0.612 | -0.0036 (inactive) | 0.86 (inactive) | 0.918 (inactive) | -0.387 (inactive) | 2.53 | 0.271 | 1.29 | 1.49 | -0.334 | 1.08 (inactive) | 0.87 | 29.2 (active) | 24.6 (active) | 0.764 (inactive) | 4.31 (inactive) | -0.131 | -0.556 (inactive) | 0.25 (inactive) | 0.0637
9 | CC1CC/C=C\[C@H]2OC34C=CCN(c5ccc(Cl)cc5)C(=O)[C@H]3N(CCCCCCO)C(=O)[C@]4(C)C2C(=O)O1 (stereo not given in full) | -0.765 | 0.641 (inactive) | 0.306 (inactive) | 1 (inactive) | -0.446 (inactive) | -0.963 | -0.239 | -2.03 | -1.7 | -0.12 | 0.348 (inactive) | 0.0999 | -0.108 (inactive) | -0.36 (inactive) | -0.0544 (inactive) | 0.0625 (inactive) | -0.11 | 1.37 (inactive) | 0.37 (inactive) | 1.98
